Bioassay records from PubChem BioAssay.
Pf growth 96h: inhibits malaria parasite growth, 96 h. P. falciparum luciferase reporter growth, 96 h. Potency, µM (titrated, usually from 28.7 µM), for the others: at the top dose activity change, negative = inhibition, actives largely listed as inhibitors. 320,000 compounds, 6.9% hits; also: potency is read from the fitted curve at half-maximal effect; % is scaled to controls: 0 for no effect and ±100 for the full control effect
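Two parasite generations (96 h, 37 C, 5% CO2) of compound exposure in infected erythrocytes (0.05% parasitemia, 2% hematocrit). Luciferase-reporter P. falciparum; decreased luminescence indicates inhibited growth, aimed at apicoplast-acting delayed death.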
SARS PLP yeast: SARS-CoV PLP inhibition in yeast; S. cerevisiae expressing SARS-CoV PLpro, growth rescue; Potency, µM (doses to about 32.9 µM), inactives show at the top dose activity, positive = growth rescue, hits mostly activators; 330,000 compounds, 0.19% hits; AID 485353; calls by dose curve; also: potency is read from the fitted curve at half-maximal effect; 0% is about no effect; nearly all actives have a fitted effect of over 55% in size
HCMV antiviral: inhibitors of human cytomegalovirus | 410,000 compounds, 4.5% hits | HFF cells, HCMV-luciferase reporter, 72 h; hits give low values | AID 1259415 | activity change, negative = inhibition, % at 57.5 µM; in the data active = activity change below about -60%; inconclusive = no clear call, values can overlap the other calls; inactive = above about -39%; also: % is scaled to controls: 0 for no effect and ±100 for the full control effect
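Cell-based, HFFs, 1000 cells/well, 16 h 37C; cpds in DMSO + HCMV-luc, MOI 1 PFU/cell; 72 h 37C; OneGlo luminescence after 5 min RT; norm. to buffer vs Salinomycin 10uM.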
HCV inh: inhibitors of hepatitis C virus infection; Potency, µM (doses to about 41.8 µM), for inactives: top-dose activity change, negative = inhibition, usual class: inhibitors; 340,000 compounds, 3.4% hits; Huh7.5.1 HCVcc-Cre infection, luciferase reporter, 44 h; also: potency is read from the fitted curve at half-maximal effect; % is scaled to controls: 0 for no effect and ±100 for the full control effect
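Compounds are dispensed onto cells plated 4 h earlier at 1,000 per well, with HCVcc-Cre virus (about 0.5 moi) added next. Following 44 h of culture, luminescent signal is measured for 15 sec after 15 min with substrate at room temperature.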
Pf growth 48h: P. falciparum growth inhibition at 48 hours (one generation); 310,000 compounds, 5.9% hits; P. falciparum luciferase growth in erythrocytes, 48 h; Potency, µM (titrated, usually from 28.7 µM), for the others: top-dose activity change, negative = inhibition, hits mostly inhibitors; also: potency is read from the fitted curve at half-maximal effect; % is scaled to controls: 0 for no effect and ±100 for the full control effect
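Luciferase-expressing parasites in RBCs, 2% Hct / 0.1% parasitemia final; RPMI 1640 + 0.5% Albumax; 37 C, 5% CO2, one generation; luminescence read-out, lower signal = inhibition.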
Sm TGR inh: blocks Schistosoma mansoni thioredoxin glutathione reductase; purified TGR, DTNB reduction, TNB absorbance 405 nm; AID 485364; Potency, µM (series often up to 114 µM), inactives show at the highest dose activity change, negative = inhibition, actives largely listed as inhibitors; Q962Y6; 360,000 compounds, 3% hits; also: potency is read from the fitted curve at half-maximal effect; % is scaled to controls: 0 for no effect and ±100 for the full control effect; nearly all actives have a fitted effect of over 60% in size
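Kinetic colorimetric format: TGR-catalysed, NADPH-driven DTNB reduction monitored via TNB absorbance. Enzyme dispensed at 20 nM; compound exposure 15 min at room temperature before reaction start.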
* hit, by the source's call; i = inactive; ? = inconclusive; . = no result given; [ ] = another dose, or the depositor's remark. Rows were chosen to be rich in hits. Some 15% of all compounds tested hit in one or more screens of this group. Unless noted, calls follow the shape of the dose curve; as a rule, active = well fitted curve in the direction sought with a large enough effect; inconclusive = small, poorly fitted or top-dose-only effect, or another doubt; inactive = no such curve, though single readings can be large; an effect the other way counts as inactive or inconclusive.

SMILES	Pf growth 96h	SARS PLP yeast	HCMV antiviral	HCV inh	Pf growth 48h	Sm TGR inh
CCOC(=O)N1CCN(C(=O)c2oc3ccc(S(=O)(=O)N4CCCCCC4)cc3c2C)CC1	?	0%	?	?	12µM*	-11%
Cc1ccc2nc(-c3cccc(SC4CCCCC4)c3)c(NC3CCCCC3)n2c1	.	8%	-12	17%	.	.
C[C@H](NC(=O)c1[nH]cnc1C(=O)Nc1ccon1)c1ccccc1	?	3%	8	1.4µM*	-22%	-4%
CCOC(=O)C(NS(=O)(=O)c1ccccc1)(C(F)(F)F)P(=O)(OCC(C)C)OCC(C)C (stereo unspecified)	-3%	-7%	4	-16%	.	18µM*
O=C(NCc1ccc(F)cc1)c1ccc(CS(=O)(=O)c2ccc(Cl)cc2)o1	.	.	0	.	.	-10%
Cc1cccc(-n2nc([N+](=O)[O-])c(=NC3CCN(Cc4ccccc4)CC3)n2O)c1	?	2%	-64*	8.9µM*	?	1%
CCCc1nn(C)c2c(=O)[nH]c(-c3cc(S(=O)(=O)N4CCN(C)CC4)ccc3OCC)nc12	?	-3%	6	-10%	?	-2%
C1CCc2c(nnc3c2-c2nonc2CC3)C1	2.1µM*	2%	37	15%	9%	5%
COc1cnc(-c2ccccn2)nc1Sc1c(Cl)cccc1Cl	2.1µM*	16%	-73*	?	1.7µM*	-26%
COc1ccc(C(=O)CCC(=O)NCCc2c[nH]c3ccccc23)cc1	?	2%	-104*	8%	-11%	-9%
Cc1ccc(CNC(=O)CCSCc2ccccc2C)cc1	0%	-1%	43	8%	?	13%
Cc1ccc(NC(=O)CN2c3cccc4cccc(c34)S2(=O)=O)cc1S(=O)(=O)N1CCOCC1	9.3µM*	4%	-29	11µM*	?	-2%
CCCCc1nnc(NC(=O)Cc2ccc(OC)c(S(=O)(=O)N3CCOCC3)c2)s1	?	-2%	-18	3%	10µM*	?
CCN1C(=O)N[C@@H](CCc2ccccc2)[C@@H](C(=O)OC)[C@H]1C	71%	-1%	8	-15%	49%	2.2µM*
CC1Cc2ccccc2N1Cc1cccc([N+](=O)[O-])c1 (stereo unspecified)	-2%	0%	.	-15%	-10%	-5%
COc1cccc(CNC(=O)N[C@@H](C)C(=O)O)c1	0%	0%	12	-2%	66%	3%
Cc1ccc(NC(=O)c2cnn3c2NC(c2ccccc2)=CC3c2ccccc2)cc1 (stereo unspecified)	.	.	?	.	.	8%
CCCC(=O)N(c1ccc2oc(-c3ccccc3)c(C(=O)OCC)c2c1)S(=O)(=O)c1ccc(C)cc1	.	.	-24	.	.	1%
COc1ccc2nc(N=Nc3ccc(N(C)C)cc3)sc2c1	336%	0%	25	4%	5%	-1%
O=C1/C(=N\S(=O)(=O)c2cccs2)C([n+]2ccc(CCCc3ccccc3)cc2)=C([O-])c2ccccc21	1µM*	-1%	-7	?	0.37µM*	-22%
Cc1ccc(C(C)C)c(OCC(=O)NCC(c2cccs2)N2CCOCC2)c1 (stereo unspecified)	10µM*	-1%	?	?	13µM*	5%
CC(=O)Nc1ccc(S(=O)(=O)NNC(=O)c2cccc(Cl)c2)cc1	?	-1%	5	-20%	?	0%
O=C1C(=O)N(C(C(=O)NCc2ccccc2)C2CCCC2)c2ccccc21 (stereo unspecified)	.	.	-9	.	.	.
CCCCc1nc(NCCNC(=O)c2ccccc2)c(C#N)c2c1CSC(C)(C)C2	2.3µM*	-20%	-104*	?	.	-25%
C=CCN(c1ccccc1)S(=O)(=O)c1cccc(C(=O)Nc2ccncc2)c1	?	11%	-75*	?	?	0%
SMILES	Pf growth 96h	SARS PLP yeast	HCMV antiviral	HCV inh	Pf growth 48h	Sm TGR inh
Cc1ccc(CN(C(=O)COc2cccc([N+](=O)[O-])c2)c2ccccn2)o1	.	.	?	.	.	50µM*
COc1ccc(S(=O)(=O)NCCc2csc(-c3cccc(F)c3)n2)cc1OC	.	.	4	.	.	-2%
COc1ccc(Cl)cc1NC(=O)CCN1CCN(C)CC1	?	0%	45	?	.	0%
CC(C)Cc1cc(C(=O)N2N=C(C(F)F)CC2(O)C(F)F)c2ccccc2n1 (stereo unspecified)	6.6µM*	-6%	-30	?	13µM*	-11%
COc1ccc(C(=O)Nc2ccccc2C(=O)NC(Cc2ccc(O)cc2)C(=O)NNC(=O)c2ccccc2Cl)cc1 (stereo unspecified)	32%	-14%	?	?	5.2µM*	-1%
CC1Cc2ccccc2N1S(=O)(=O)c1cccc(C(=O)Nc2cccnc2)c1 (stereo unspecified)	?	5%	-33	?	8.3µM*	7%
Cn1c(C=O)c(C#CC(C)(C)O)c2ccccc21	?	0%	1	?	-14%	?
c1ccc2nc3c(nc2c1)c1ccccc1n3CCN1CCOCC1	.	-8%	-11	?	?	-32%
O=[N+]([O-])c1ccc2c(c1)C(N1CCOCC1)/C(=C/COc1ccc(Cl)cc1Cl)O2 (stereo unspecified)	?	-5%	-20	?	12µM*	-18%
COc1cccc(NC(=O)COC(=O)CCC(=O)c2cccs2)c1	0%	-4%	-5	14%	25%	-16%
CCC(=O)N1CCCC(C(=O)Nc2ccc3cn[nH]c3c2)CC1 (stereo unspecified)	.	.	1	.	.	.
N#CC(=C(O)CN1CCN(c2ccccc2F)CC1)c1nc(-c2ccccc2)cs1	.	.	-71*	2%	.	.
CCOC(=O)CCCNC(=O)N[C@H]1CC[C@@]23CCCN2C(=O)CCC[C@H]3C1Cc1ccccc1 (stereo partly specified)	.	.	-5	.	.	.
NC(N)=N/N=C/c1ccc(N(c2ccccc2)c2ccccc2)cc1	2.1µM*	-3%	-98*	?	2.3µM*	0%
Cc1ccc(-c2nn(CCC(N)=O)c(=O)c3ccccc23)cc1	?	0%	-8	3%	3%	3%
Cc1ccc(Cl)cc1N1CCN(S(=O)(=O)c2ccc3c(c2)CCCN3C(=O)C2CCC2)CC1	.	.	19	.	.	3%
c1ccc(OCCn2c(-c3ccco3)nc3ccccc32)cc1	18%	-10%	-1	-17%	?	8.9µM*
CCCN(CCC)C(C(=O)Nc1cccc(OC)c1)c1ccccc1 (stereo unspecified)	13µM*	0%	33	?	?	0%
O=C(Nc1nc(-c2ccccc2)c(-c2ccccc2)s1)c1ccc(S(=O)(=O)N2CCCCC2)cc1	23%	19%	33	-15%	-18%	8%
COc1cccc(CNC(=O)c2oc3c(c2C)-c2nn(Cc4cccc(Cl)c4)cc2CC3)c1	.	.	-92*	.	.	-1%
CC(CNC(=O)C(=O)NC(C)CCc1ccccc1)Cc1ccccc1 (stereo unspecified)	0%	-4%	14	-16%	-12%	3%
O=C(CSc1nc2c(c(=O)[nH]1)CCCC2)Nc1ccc(Br)cc1	.	.	-8	.	.	6%
CC1CCCCN1C(=O)CSc1nnc(-c2ccco2)n1CC1CCCO1 (stereo unspecified)	?	-3%	32	8%	?	?
